Laboratory results as given in PubChem BioAssay (NCI).
The panel holds about 79,000 compounds, 15% with a hit somewhere; the sample as a whole holds those more often. A number with no mark means an inactive call. Activity calls are given as the source filed them. No stated cut-off is given here; in the data, active means growth inhibition above about 70%; inactive means the rest.

Tests used:
[1] = NCI Yeast Anticancer Drug Screen. Data for the rad52 strain (AID 147);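 further: 0% = growth of vehicle-treated control cultures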; settings: S. cerevisiae rad52 mutant growth inhibition, active compounds read high
Outline: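 Compounds are applied to a genetically defined yeast strain lacking normal DNA damage repair, and inhibition of growth is expressed relative to cultures given vehicle only.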

[2] = NCI Yeast Anticancer Drug Screen. Data for the wt1 strain (AID 149);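 further: 0% = growth of vehicle-treated wt1 cultures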; settings: S. cerevisiae wt1 strain (SPY 50644) growth inhibition, active compounds read high
Outline: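 Compounds are added to wt1 yeast cultures. Growth is then measured. Inhibition is expressed relative to vehicle-treated controls.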

[3] = NCI Yeast Anticancer Drug Screen. Data for the rad50EPP+ strain (AID 151);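 further: 0% = growth of vehicle-treated control cultures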; settings: S. cerevisiae rad50 mutant strain, active compounds read high
Outline: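 Compounds were applied to the rad50EPP+ yeast strain, which bears a defined DNA repair alteration, and growth inhibition was determined relative to vehicle-treated cultures.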

[4] = NCI Yeast Anticancer Drug Screen. Data for the mgt1 strain (AID 153); settings: S. cerevisiae mgt1 mutant growth inhibition, active compounds read high
Outline: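 Strain: mgt1 yeast, one of a set carrying defined DNA damage repair or cell cycle control alterations. Compound-treated growth compared with vehicle.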

[5] = NCI Yeast Anticancer Drug Screen. Data for the rad50 strain (AID 155);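 further: 0% = growth of vehicle-only cultures of the same strain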; settings: S. cerevisiae rad50 strain growth inhibition, active compounds read high
Outline: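 Inhibition values express reduced yeast growth in compound-treated cultures relative to vehicle-treated controls.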

[6] = NCI Yeast Anticancer Drug Screen. Data for the mec2-1 strain (AID 157); settings: S. cerevisiae mec2-1 strain, active compounds read high
Outline: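 Strain: mec2-1 (DNA repair/cell cycle alteration). Compound exposure, then growth measured; inhibition expressed relative to vehicle.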

[7] = NCI Yeast Anticancer Drug Screen. Data for the rad14 strain (AID 159);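 further: 0% = growth of vehicle-treated control cultures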; settings: S. cerevisiae rad14 strain growth inhibition, active compounds read high
Outline: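 A mutant yeast strain defective in DNA damage repair is treated with compound; inhibition of its growth is scored against untreated, vehicle-exposed cultures.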

[8] = NCI Yeast Anticancer Drug Screen. Data for the sgs1 mgt1 strain (AID 161);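 further: 0% = growth of cultures given vehicle only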; settings: S. cerevisiae sgs1 mgt1 strain, active compounds read high
Outline: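 Read-out: growth inhibition vs vehicle controls. Cells: mutant yeast strain deficient in DNA damage repair.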

[9] = NCI Yeast Anticancer Drug Screen. Data for the CLN2oe strain (AID 163);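 further: 0% = growth of vehicle-only control cultures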; settings: S. cerevisiae CLN2oe strain, active compounds read high
Outline: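 Growth of a genetically modified yeast strain is measured after compound exposure and compared with cultures given vehicle alone.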

[10] = NCI Yeast Anticancer Drug Screen. Data for the cln2 rad14 strain (AID 165);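 further: 0% = growth equal to vehicle treated cultures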; settings: S. cerevisiae cln2 rad14 strain, active compounds read high
Outline: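 Compounds are applied to the cln2 rad14 yeast strain, and growth is then compared with that of vehicle-treated cultures to give inhibition.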

[11] = NCI Yeast Anticancer Drug Screen. Data for the bub3 strain (AID 167); settings: S. cerevisiae bub3 mutant strain, active compounds read high
Outline: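 Steps: expose the mutant yeast strain to compound; grow alongside vehicle-treated cultures; measure growth; express inhibition against the vehicle cultures.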

[12] = NCI Yeast Anticancer Drug Screen. Data for the mlh1 strain (AID 171);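 further: 0% = growth of vehicle-treated control cultures of the same strain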; settings: S. cerevisiae mlh1 strain growth inhibition, active compounds read high
Outline: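 Growth of the mutant yeast strain after compound exposure, expressed as inhibition relative to vehicle-only controls.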

[13] = NCI Yeast Anticancer Drug Screen. Data for the sgs1 strain (AID 173);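 further: 0% = growth of vehicle-only control cultures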; settings: S. cerevisiae sgs1 mutant, active compounds read high
Outline: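 Growth of a yeast strain bearing a defined genetic alteration is measured after compound treatment. Inhibition is expressed relative to vehicle-only controls.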

[14] = NCI Yeast Anticancer Drug Screen. Data for the mlh1 rad18 strain (AID 175); settings: S. cerevisiae mlh1 rad18 strain growth inhibition, active compounds read high
Outline: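 Read-out is yeast growth inhibition, calculated against vehicle-only controls. The compound was applied to a strain engineered with DNA damage repair alterations.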

[15] = NCI Yeast Anticancer Drug Screen. Data for the rad18 strain (AID 177); settings: S. cerevisiae rad18 mutant growth inhibition, active compounds read high
Outline: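 Growth of the mutant yeast strain after compound exposure, normalised to vehicle-only cultures.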

[16] = at 5.0 µM (retest, dose inferred, filed as 0.5)
[17] = at 50.0 µM (retest, dose inferred, filed as 5.0)

Structure (SMILES): CCCCCCCCCCCCCCCCOP(=O)(O)OCC(N)C(=O)O (stereo unspecified)
- growth inhibition ([1]; at 1.2 µM): -2%
- growth inhibition ([1]; at 3.7 µM): 5%
- growth inhibition ([1]; at 11.0 µM): 54%
- growth inhibition ([1]; at 33.0 µM): 98% (active)
- growth inhibition ([1]; at 100.0 µM): 98% (active)
- growth inhibition ([2]; at 1.2 µM): -19%
- growth inhibition ([2]; at 3.7 µM): -22%
- growth inhibition ([2]; at 11.0 µM): 39%
- growth inhibition ([2]; at 33.0 µM): 98% (active)
- growth inhibition ([2]; at 100.0 µM): 97% (active)
- growth inhibition ([3]; at 1.2 µM): -17%
- growth inhibition ([3]; at 3.7 µM): -4%
- growth inhibition ([3]; at 11.0 µM): 80% (active)
- growth inhibition ([3]; at 33.0 µM): 98% (active)
- growth inhibition ([3]; at 100.0 µM): 98% (active)
- growth inhibition ([4]; at 1.2 µM): -1%
- growth inhibition ([4]; at 3.7 µM): 5%
- growth inhibition ([4]; at 11.0 µM): 52%
- growth inhibition ([4]; at 33.0 µM): 97% (active)
- growth inhibition ([4]; at 100.0 µM): 97% (active)
- growth inhibition ([5]; at 1.2 µM): -20%
- growth inhibition ([5]; at 3.7 µM): -6%
- growth inhibition [5, 16]: -25%
- growth inhibition ([5]; at 11.0 µM): 42%
- growth inhibition ([5]; at 33.0 µM): 97% (active)
- growth inhibition [5, 17]: 98% (active)
- growth inhibition ([5]; at 50.0 µM): 98.4% (active)
- growth inhibition ([5]; at 100.0 µM): 97% (active)
- growth inhibition ([6]; at 1.2 µM): 6%
- growth inhibition ([6]; at 3.7 µM): 3%
- growth inhibition [6, 16]: 12%
- growth inhibition ([6]; at 11.0 µM): 50%
- growth inhibition ([6]; at 33.0 µM): 98% (active)
- growth inhibition [6, 17]: 99% (active)
- growth inhibition ([6]; at 50.0 µM): 98.2% (active)
- growth inhibition ([6]; at 100.0 µM): 97% (active)
- growth inhibition ([7]; at 1.2 µM): 4%
- growth inhibition ([7]; at 3.7 µM): -4%
- growth inhibition ([7]; at 11.0 µM): 59%
- growth inhibition ([7]; at 33.0 µM): 98% (active)
- growth inhibition ([7]; at 100.0 µM): 97% (active)
- growth inhibition [8, 16]: -13%
- growth inhibition [8, 17]: 99% (active)
- growth inhibition ([8]; at 50.0 µM): 98.8% (active)
- growth inhibition ([9]; at 1.2 µM): 6%
- growth inhibition ([9]; at 3.7 µM): -10%
- growth inhibition ([9]; at 11.0 µM): -3%
- growth inhibition ([9]; at 33.0 µM): 94% (active)
- growth inhibition ([9]; at 100.0 µM): 97% (active)
- growth inhibition [10, 16]: 6%
- growth inhibition [10, 17]: 99% (active)
- growth inhibition ([10]; at 50.0 µM): 98% (active)
- growth inhibition ([11]; at 1.2 µM): -13%
- growth inhibition ([11]; at 3.7 µM): -29%
- growth inhibition [11, 16]: -14%
- growth inhibition ([11]; at 11.0 µM): 34%
- growth inhibition ([11]; at 33.0 µM): 98% (active)
- growth inhibition [11, 17]: 99% (active)
- growth inhibition ([11]; at 50.0 µM): 98.8% (active)
- growth inhibition ([11]; at 100.0 µM): 98% (active)
- growth inhibition ([12]; at 1.2 µM): -23%
- growth inhibition ([12]; at 3.7 µM): -11%
- growth inhibition ([12]; at 11.0 µM): 53%
- growth inhibition ([12]; at 33.0 µM): 97% (active)
- growth inhibition ([12]; at 100.0 µM): 97% (active)
- growth inhibition ([13]; at 1.2 µM): 14%
- growth inhibition ([13]; at 3.7 µM): 1%
- growth inhibition ([13]; at 11.0 µM): 51%
- growth inhibition ([13]; at 33.0 µM): 98% (active)
- growth inhibition ([13]; at 100.0 µM): 98% (active)
- growth inhibition [14, 16]: -26%
- growth inhibition [14, 17]: 99% (active)
- growth inhibition ([14]; at 50.0 µM): 98.2% (active)
- growth inhibition ([15]; at 1.2 µM): -25%
- growth inhibition ([15]; at 3.7 µM): -11%
- growth inhibition ([15]; at 11.0 µM): 40%
- growth inhibition ([15]; at 33.0 µM): 97% (active)
- growth inhibition ([15]; at 100.0 µM): 97% (active)

Structure (SMILES): CN(C)CCNC(=O)c1cccc2cc([N+](=O)[O-])ccc12
- growth inhibition ([1]; at 1.2 µM): 14%
- growth inhibition ([1]; at 3.7 µM): 20%
- growth inhibition ([1]; at 11.0 µM): 61%
- growth inhibition ([1]; at 33.0 µM): 92% (active)
- growth inhibition ([1]; at 100.0 µM): 96% (active)
- growth inhibition ([2]; at 1.2 µM): 13%
- growth inhibition ([2]; at 3.7 µM): 8%
- growth inhibition ([2]; at 11.0 µM): 41%
- growth inhibition ([2]; at 33.0 µM): 80% (active)
- growth inhibition ([2]; at 100.0 µM): 93% (active)
- growth inhibition ([3]; at 1.2 µM): 5%
- growth inhibition ([3]; at 3.7 µM): 21%
- growth inhibition ([3]; at 11.0 µM): 64%
- growth inhibition ([3]; at 33.0 µM): 91% (active)
- growth inhibition ([3]; at 100.0 µM): 95% (active)
- growth inhibition ([4]; at 1.2 µM): -1%
- growth inhibition ([4]; at 3.7 µM): 4%
- growth inhibition ([4]; at 11.0 µM): 33%
- growth inhibition ([4]; at 33.0 µM): 78% (active)
- growth inhibition ([4]; at 100.0 µM): 92% (active)
- growth inhibition ([5]; at 1.2 µM): 35%
- growth inhibition ([5]; at 3.7 µM): 42%
- growth inhibition [5, 16]: 38%
- growth inhibition ([5]; at 11.0 µM): 77% (active)
- growth inhibition ([5]; at 33.0 µM): 93% (active)
- growth inhibition [5, 17]: 92% (active)
- growth inhibition ([5]; at 50.0 µM): 86.5% (active)
- growth inhibition ([5]; at 100.0 µM): 97% (active)
- growth inhibition ([6]; at 1.2 µM): -6%
- growth inhibition ([6]; at 3.7 µM): 8%
- growth inhibition [6, 16]: 11%
- growth inhibition ([6]; at 11.0 µM): 20%
- growth inhibition ([6]; at 33.0 µM): 70% (active)
- growth inhibition [6, 17]: 72% (active)
- growth inhibition ([6]; at 50.0 µM): 82.7% (active)
- growth inhibition ([6]; at 100.0 µM): 93% (active)
- growth inhibition ([7]; at 1.2 µM): -1%
- growth inhibition ([7]; at 3.7 µM): 10%
- growth inhibition ([7]; at 11.0 µM): 47%
- growth inhibition ([7]; at 33.0 µM): 80% (active)
- growth inhibition ([7]; at 100.0 µM): 93% (active)
- growth inhibition [8, 16]: -2%
- growth inhibition [8, 17]: 68%
- growth inhibition ([8]; at 50.0 µM): 84.3% (active)
- growth inhibition ([9]; at 1.2 µM): 15%
- growth inhibition ([9]; at 3.7 µM): 20%
- growth inhibition ([9]; at 11.0 µM): 43%
- growth inhibition ([9]; at 33.0 µM): 56%
- growth inhibition ([9]; at 100.0 µM): 84% (active)
- growth inhibition [10, 16]: 23%
- growth inhibition [10, 17]: 55%
- growth inhibition ([10]; at 50.0 µM): 71% (active)
- growth inhibition ([11]; at 1.2 µM): -12%
- growth inhibition ([11]; at 3.7 µM): -27%
- growth inhibition [11, 16]: 8%
- growth inhibition ([11]; at 11.0 µM): -18%
- growth inhibition ([11]; at 33.0 µM): 51%
- growth inhibition [11, 17]: 67%
- growth inhibition ([11]; at 50.0 µM): 82.8% (active)
- growth inhibition ([11]; at 100.0 µM): 85% (active)
- growth inhibition ([12]; at 1.2 µM): -7%
- growth inhibition ([12]; at 3.7 µM): 6%
- growth inhibition ([12]; at 11.0 µM): 33%
- growth inhibition ([12]; at 33.0 µM): 69%
- growth inhibition ([12]; at 100.0 µM): 92% (active)
- growth inhibition ([13]; at 1.2 µM): 16%
- growth inhibition ([13]; at 3.7 µM): 22%
- growth inhibition ([13]; at 11.0 µM): 49%
- growth inhibition ([13]; at 33.0 µM): 79% (active)
- growth inhibition ([13]; at 100.0 µM): 93% (active)
- growth inhibition [14, 16]: 18%
- growth inhibition [14, 17]: 86% (active)
- growth inhibition ([14]; at 50.0 µM): 45.6%
- growth inhibition ([15]; at 1.2 µM): 7%
- growth inhibition ([15]; at 3.7 µM): 5%
- growth inhibition ([15]; at 11.0 µM): 23%
- growth inhibition ([15]; at 33.0 µM): 70% (active)
- growth inhibition ([15]; at 100.0 µM): 90% (active)
